Screening results from PubChem.
aSyn UTR act = Activators working through SNCA 5'UTR binding (MLPCN); alpha-synuclein 5'UTR reporter, activators screen; AID 1814; activity score, % (tested at 7.5 µM), hits read low; hit rate 7.1% among 300,000; in the data active = activity score below about -60%
A number is an active result; 0 = inactive. The list is a sample of the results.

SMILES | aSyn UTR act
O=C(c1cc(-c2ccc(F)cc2)on1)N1CCCc2ccccc21 | -62
Cc1cc(Cl)c(O)c(-n2nc3ccccc3n2)c1 | -142.9
O=C(CSc1nc2cc(Cl)ccc2s1)c1ccco1 | -210
COc1cccc2cc(C(=O)OC3CCN(C)CC3)c(=O)oc12 | -87.8
COc1ccc2nc(-n3c(C)ccc3C)sc2c1 | -62
CCCNC(=O)Cn1cnc2sc(C(=O)Nc3ccc4c(c3)OCO4)c(C)c2c1=O | -63.5
CCOC(=O)c1ccc(Nc2cnc3ccccc3n2)cc1 | -176
CCOC(=O)c1ccc(NC(=O)Oc2ccccc2)cc1 | -65.8
O=C(NCc1cccs1)c1cc2c(s1)-c1ccccc1OC2 | -90
Cc1ccc(C)c(NC(=S)c2nc3ccccc3s2)c1 | -258
Cc1ccc(C(=O)NCC(=O)N2CCCC(C(F)(F)F)C2)s1 (stereo not given) | -61.8
COc1ccc(OCc2cc(C(=O)N3C[C@@H](C)O[C@@H](C)C3)no2)c(Cl)c1 | -67
Nc1ccc2c(c1)sc1ccccc12 | -148
CC(=O)NC12CC3CC(C1)CC(C(=O)OCC(=O)c1ccc4c(c1)OCCO4)(C3)C2 | -134.0
Cc1ccc(C)c(NC(=O)N2CCc3ccccc3C2)c1 | -67
O=C(CSc1nnc2ccccn12)N1CCc2ccccc21 | -98
CCOc1ccc(Nc2nc(-c3sc(N)nc3C)cs2)cc1 | -70.0
O=C(O)c1cccc(Nc2nc(-c3cc4ccccc4oc3=O)cs2)c1 | -98.1
Cc1ccc(NC(=S)Nc2ccc(Br)cc2)cc1 | -85.8
COc1cc(/C(C)=N/NC(=O)CSc2nncn2C)ccc1OCc1ccccc1Cl | -83
COc1ccc2c(c1OC)c(=O)n1c3ccc(OC(C)C(=O)NCCN4CCOCC4)cc3c3ccnc2c31 (stereo not given) | -65
S=C(c1ccc(-c2ccc(Cl)cc2Cl)o1)N1CCCC1 | -140
COc1ccc(C2Nc3ccccc3C(=O)N2c2ccc(C)cc2)cc1Cn1nnc2ccccc21 (stereo not given) | -122
CCOC(=O)c1ccc(N2Cc3ccccc3C2=N)cc1 | -77.8
O=C(Nc1ccc(CN2CCOCC2)cc1)c1ccccc1F | -76
SMILES | aSyn UTR act
COc1ccccc1/C=N/Nc1nccnc1Cl | -98.1
Cc1cccc(-c2noc(Cc3ccc(Cl)cc3)n2)c1 | -98
Cc1ccc(C(=O)NC(=S)Nc2ccc(-c3cc4ccccc4oc3=O)cc2)c(C)c1 | 0
Cc1ccc(NC(=S)NCCC2=CCCCC2)cc1 | -137
CN(/N=C/c1cc([N+](=O)[O-])ccc1O)c1ccccc1 | -159
COc1cccc(-c2nnc3sc(-c4ccco4)nn23)c1 | -95
O=C(NC1CCCCC1)N1CCc2ccccc21 | -111
CCOc1ccc2nc(NC(=O)NC3CCCCC3)sc2c1 | -72
O=C(N=C1c2ccccc2CN1c1ccccc1)c1cccc([N+](=O)[O-])c1 | -123
CCn1c(C)nc2cc(C(=O)OC(C(F)(F)C(F)F)C(F)(F)C(F)F)ccc21 | -73
COc1ccc(C2CC(c3ccc4ccccc4c3OC(C)=O)=NN2C(C)=O)cc1 (stereo not given) | -203.1
Cc1ccc(Nc2nc(-c3cccnc3)nc3ccccc23)cc1 | -94.7
COc1ccc2nc(C)cc(SCC(=O)N/N=C/c3ccc(O)cc3O)c2c1 | 0
O=C1/C(=C/c2ccc(F)cc2)CCC1C1CCCC1 (stereo not given) | -132.9
COc1ccc(-c2cc3cc(OC)c(OC)cc3cn2)cc1OC | -140
CS(=O)(=O)Nc1ccccc1C(=O)N1CCN(c2ccccc2)CC1 | -73
CC(=O)c1sc(NC(=O)c2ccc(C)c(C)c2)nc1C | -86
O=C(Nc1ccc(Cl)cc1)OCc1cncs1 | -118.5
N=c1oc2ccccc2cc1-c1nc(-c2ccc(Cl)cc2)cs1 | -82.3
COc1ccc(/C=C/C(=O)Nc2ccccc2C(F)(F)F)cc1 | -141
COc1cc(C=O)ccc1OCc1cccc(Br)c1 | -152
COc1cccc(CSc2nc3ccccc3[nH]2)c1 | -144
CC(C)(C)C(=O)/C(=C\c1cccc([N+](=O)[O-])c1)n1cncn1 | -129
CCN(CC)c1ccc(NC(=O)Nc2ccccc2)cc1 | -137.3
Cc1ccccc1/C=N/Nc1nc2ccccc2c(=O)n1O | -129
SMILES | aSyn UTR act
COc1cccc(NC(=O)CSc2nnc(-c3ccc(C)cc3)o2)c1 | -114
COC(=O)c1c(C)[nH]c(C(=O)/C=C/c2ccccc2F)c1C | -245
COc1ccc(-c2csc(NC(=O)c3ccccc3F)c2C(=O)O)cc1 | -89.5
CCOC(=O)c1c(C)[nH]c(N=Nc2cccc(C)c2)c1C | -211.2
Cc1ccc(-c2nc3nc4ccccc4nc3n2Cc2ccco2)cc1 | -125
Brc1ccc(N/N=C(/N=Nc2nn[nH]n2)c2ccccc2)cc1 | 0
CCOC(=O)c1ccc(NC(=O)c2nn(CC)cc2Br)cc1 | -94
COc1cccc(N/C=C/C(=O)c2ccc(Br)cc2)c1 | -116.6
Cc1ccc2nc(-c3ccc(NS(=O)(=O)c4c(C)n(C)c(=O)n(C)c4=O)cc3)sc2c1 | -94.4
Cc1c(Br)c(O)c(Br)c(O)c1/C=N/n1c(-c2ccccc2)n[nH]c1=S | 0
Cc1ccc(OCCCSc2ncccn2)cc1C | -104
N#CC1=C(SCC(=O)Nc2ccccc2)NC(=O)CC1c1ccco1 (stereo not given) | -140.9
Cc1c(C(=O)Nc2nc3ccccc3[nH]2)oc2ccc(Br)cc12 | -157.9
Nc1nonc1C(=O)N/N=C/c1ccc(-c2cccc(C(=O)O)c2)o1 | -63
CCCn1c(C)cc(C(=O)CSc2nc3ccccc3c(=O)n2Cc2ccco2)c1C | -219
CCc1ccc(-c2csc(NC(=O)Oc3ccccc3)n2)cc1 | -161
CCC(c1nnnn1CCc1ccccc1)N(Cc1ccco1)Cc1cc2c(C)ccc(C)c2[nH]c1=O (stereo not given) | 0
CCCC(=O)Nc1ccc(-c2nc3cc(C)c(C)cc3o2)cc1 | -110
Cc1cc2sc3ccc(C#CC4(O)CCCCC4)cc3c(=O)c2cc1C | 0
CSc1ccc(-c2nnn(Cc3ccc(C)cc3)n2)cc1 | -167.6
CC(NC(=O)c1noc2c1CCCCC2)c1ccccc1 (stereo not given) | -78
COc1ccc(OC)c(NC(=O)c2ccc(-c3csc(C)n3)cc2)c1 | -84.4
O=c1[nH]c(N/N=C\c2ccc(F)cc2)nc2ccccc12 | -150
Cc1nn(-c2ccccc2)c(C)c1C(=O)OCC(=O)N(C)C1CCS(=O)(=O)C1 (stereo not given) | -90
CCCCCc1ccc(-c2cn(Cc3ccc(C)cc3)nn2)cc1 | -99
SMILES | aSyn UTR act
N#C/C(=N\Nc1ccc(Cl)cc1)C(=N)N1CCCCC1 | -101
COc1cc(CN2CCCCC2)ccc1OCc1ccccc1 | -65.5
Nc1c(C(=O)c2cccs2)oc2ccccc12 | -99
COc1ccc(NC(=S)Nc2ccccn2)cc1 | -168.4
CCN1CCN(Cc2ccc(NC(=O)Nc3ccccc3Cl)cc2)CC1 | -87
COc1ccc(C)c2sc(NC(=O)C3=COCCO3)nc12 | -76.6
Cc1cccc(-n2cnc3cc(C(=O)N4CCCCC4)ccc32)c1 | -74
O=[N+]([O-])c1ccc(N=NNc2ccccc2)cc1 | -139
COc1ccccc1NC(=S)NNC(=O)c1ccc(Cl)cc1Cl | -137
CCSc1nsc(NC(=O)Nc2ccccc2F)n1 | -183
CCCCCc1ccc(-c2nnc(N)s2)cc1 | -97.7
O=[N+]([O-])c1c(Nc2ccccc2O)cc(N2CCOCC2)c2nonc12 | 0
Cc1ccc(C2=Nc3ccc(Br)cc3C(c3ccncc3)=NN2)cc1 | -70
Cc1cccc(S(=O)(=O)Nc2ccc(-c3nc4ccc(C)cc4s3)cc2)c1 | -171.8
COc1cccc2cc(NC(=O)C3CCCCC3)c(=O)oc12 | -162.2
Clc1ccc(-c2ccc(/C=N/Nc3nncc(-c4ccccc4)n3)o2)cc1 | -75
O=C(c1ccc(CS(=O)Cc2ccccc2Cl)o1)N1CCN(c2ccccn2)CC1 (stereo not given) | -85
CCOC(=O)c1cc(=O)n2c(nc3ccccc32)[nH]1 | -99.1
O=C(NCC1CCCO1)c1ccc([N+](=O)[O-])o1 (stereo not given) | -90
O=[N+]([O-])c1ccc(N2CCc3ccccc3C2)cc1 | -117
COCCn1c(C)cc(C(=O)CSc2nc3ccccc3c(=O)[nH]2)c1C | -152
O=C(c1ccco1)N1CCCN(Cc2cn[nH]c2-c2ccc(-c3ccccc3)cc2)CC1 | -95
